Source: PubChem BioAssay
IL1B secr inh = qHTS for Inhibitors of Inflammasome Signaling: IL-1-beta AlphaLISA Primary Screen; THP-1 LPS/ATP IL-1B secretion, AlphaLISA, 16 h; hits give low values; activity change, % at 57.5 µM; 4.7% of 360,000 active; in the data active means activity change below about -50%; inconclusive means mostly about -30% to -49%
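Secreted IL-1B measured by AlphaLISA bead assay after 16 h compound exposure of THP-1 cells; compounds (final up to 57.5 uM) added 1 h before LPS (250 ng/mL) and ATP (1.25 mM) stimulation; lower signal means less secretion.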
DT40 TDP1 no CPT = qHTS for Inhibitors of human tyrosyl-DNA phosphodiesterase 1 (TDP1): qHTS in cells in absence of CPT. DT40 Tdp1-/- hTDP1 cells, no CPT, ATP luminescence, 48 h. Potency, µM (series often up to 46.2 µM), most hits filed as inhibitors. 15% of 420,000 active. AID 686978, 2013; further: nearly all actives have a fitted effect of over 55% in size
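Seeded 400 DT40-hTDP1 cells/well (vehicle DMSO, no 20 nM CPT); pinned compounds; ≥48 hr at 37 °C; CellTiter-Glo luminescence as viability measure.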
TDP1 cell CPT = qHTS for Inhibitors of human tyrosyl-DNA phosphodiesterase 1 (TDP1): qHTS in cells in presence of CPT; AID 686979, 2013; chicken DT40 Tdp1-/-;hTDP1 cells + 20 nM CPT, ATP luminescence, 48 h; Potency, µM (titrated, usually from 46.2 µM), usual class: inhibitors; 12% of 420,000 active; further: nearly all actives have a fitted effect of over 55% in size
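Cell growth measured by CellTiter-Glo luminescence after a minimum 48 h, 37 C compound exposure with 20 nM CPT in Tdp1-knockout DT40 cells stably expressing hTDP1, seeded 400/well; qHTS titration format.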
HepG2 tox = qHTS for Inhibitors of TGF-b: Cytotox Counterscreen; HepG2 CAGA-GFP viability, ATP luminescence, 18 h; Potency, µM (series often up to 46.1 µM), usual class: cytotoxic; 0.76% of 410,000 active
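HepG2 CAGA-GFP cells (1000/well, DMEM with 1% FBS) received compound, then TGF-beta at 500 pg/mL final, and were incubated 18 hours at 37 degrees C. Viability was read by CellTiter-Glo luminescence. Media-only wells were set as complete cell-killing and DMSO as no toxicity.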
TGFb SMAD3 inh = qHTS for Inhibitors of TGF-b. HepG2 CAGA-GFP TGF-b/SMAD3 reporter, GFP fluorescence, 18 h; TGF-beta stimulated, 500 pg/mL final. AID 588855, 2011. Potency, µM (doses to about 46.1 µM), most hits filed as inhibitors. 1.2% of 410,000 active; further: nearly all actives have a fitted effect of over 65% in size
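First, reporter cells (HEPG2 CAGA-GFP) rested 2 h at 37 degrees C. Next, compounds were pinned in and TGF-beta added to 500 pg/mL final. After 18 h, GFP was imaged per cell and summed per well.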
TDP1 block = qHTS Assay for Inhibitors of Tyrosyl-DNA Phosphodiesterase (TDP1); recombinant TDP1, AlphaScreen DNA substrate cleavage; Potency, µM (top dose mostly 130 µM), hits mostly inhibitors; 0.28% of 350,000 active; further: nearly all actives have a fitted effect of over 40% in size
Target sequence (Q9NUW8 whole entry, looked up): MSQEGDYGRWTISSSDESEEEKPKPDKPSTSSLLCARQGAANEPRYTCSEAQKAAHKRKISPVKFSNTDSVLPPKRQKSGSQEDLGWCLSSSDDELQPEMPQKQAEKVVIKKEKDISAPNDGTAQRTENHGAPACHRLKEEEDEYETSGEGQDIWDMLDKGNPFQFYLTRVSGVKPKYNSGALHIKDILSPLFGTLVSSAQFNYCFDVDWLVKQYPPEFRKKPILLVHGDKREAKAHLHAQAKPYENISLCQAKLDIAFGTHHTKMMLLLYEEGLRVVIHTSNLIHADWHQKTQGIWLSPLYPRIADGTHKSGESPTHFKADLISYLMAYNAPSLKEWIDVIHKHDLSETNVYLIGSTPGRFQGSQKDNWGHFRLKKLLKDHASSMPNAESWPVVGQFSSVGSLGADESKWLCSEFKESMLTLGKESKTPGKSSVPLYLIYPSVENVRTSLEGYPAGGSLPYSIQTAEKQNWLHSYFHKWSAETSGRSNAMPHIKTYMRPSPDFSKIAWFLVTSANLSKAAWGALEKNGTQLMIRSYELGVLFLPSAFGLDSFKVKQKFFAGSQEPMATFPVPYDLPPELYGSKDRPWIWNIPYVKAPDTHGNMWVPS
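Here, a 5' biotin and 3' phosphotyrosine-FITC DNA oligonucleotide reports Tdp1 activity: intact substrate bridges AlphaScreen beads, while cleavage leaves a 3' phosphate and drops signal. All incubations at room temperature.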
Hits are given with their value; - = inactive; ? = inconclusive; . = no result shown; [ ] = dose if it differs, or a comment. A selection: hits, their analogues and other compounds. The true share with any hit is near 18%. Unless noted, the call rests on the fitted dose curve; in most records, active means well fitted curve in the direction sought with a large enough effect; inconclusive means small, poorly fitted or top-dose-only effect, or another doubt; inactive means no such curve, though single readings can be large; an effect the other way counts as inactive or inconclusive.

SMILES | IL1B secr inh | DT40 TDP1 no CPT | TDP1 cell CPT | HepG2 tox | TGFb SMAD3 inh | TDP1 block
CC(C)(C)CNC(=O)C1(C)CCN1C(=O)c1ccccc1CCc1ccccc1 (configuration not stated) | - | 16.4µM | 20.6µM | - | - | .
CCOC(=O)N1CCN(C(=O)CN2C(=O)NC(c3ccccc3)(c3ccccc3)C2=O)CC1 | - | - | - | - | - | .
CCOc1ccccc1NC(=O)CN1C(=O)C(=O)c2ccccc21 | . | 4.1µM | 5.8µM | - | ? | -
Cc1cccc(CN2CCN(C(c3ccccc3)c3ccc(Cl)cc3)CC2)c1 (configuration not stated) | - | 7.3µM | ? | - | - | -
CSc1ccccc1NC(=S)NCc1ccc(Cl)cc1 | - | - | - | - | - | -
Cc1ncc2c(c1CNC(=O)c1ccc3c(c1)OCO3)CCN(C(=O)c1cccc(-n3cccn3)c1)C2 | . | - | -[9.04 µM] | . | . | .
Cc1c(CCC(=O)NCCCn2ccnc2)c(=O)oc2cc3oc4c(c3cc12)CCCC4 | ? | 10µM | 9.2µM | - | - | .
COC(=O)C1OC(OC2CC[C@]3(C)C(CC[C@@]4(C)[C@@H]3CC=C3[C@@H]5CC(C)(C)CC[C@]5(C(=O)OC5OC(CO)C(O)C(O)C5O)CC[C@]34C)C2(C)C)C(O)C(O)C1O[C@H]1OCC(O)C(O)C1O (some centres not stated) | -56 | - | ? | - | - | -
CCCN(CCC)C(=O)Cn1c(=O)n(CCCCCC(=O)NCc2ccc3c(c2)OCO3)c(=O)c2sccc21 | . | - | ? | - | - | -
O=C1[C@@H]2CSC(c3ccc(Cl)cc3)N2C(=O)N1c1ccccc1 (some centres not stated) | . | - | - | - | - | -
Cc1ccc(-c2cnc(C(O)c3ccc(Cl)cc3C)[nH]2)cc1 (configuration not stated) | - | ? | 23µM | - | - | .
CCSc1nc(-c2ccccc2)c(C#N)c(=O)[nH]1 | - | - | - | - | - | -
CCCN1CCC(=O)N([C@H](CSc2ccc(Br)cc2)c2ccccc2)CC1 | - | 16µM | ? | - | - | -
CC(C)N(CCCNC(=O)C1CCC(CNS(=O)(=O)c2ccccc2)CC1)Cc1ccccc1 (configuration not stated) | - | ? | ? | - | - | -
CC1(C)CC(=O)C2=C(C1)NC(Nc1nc3ccccc3o1)=NC2c1ccccn1 (configuration not stated) | - | 0.82µM | 0.73µM | - | - | -
COc1ccc(S(=O)(=O)Nc2cc3c(C(C)=O)c(C)oc3c3ccccc23)cc1 | - | 0.65µM | 0.65µM | - | ? | -
COc1ccc(C(=O)NC(=S)Nc2cccc3ncccc23)cc1[N+](=O)[O-] | - | ? | - | - | - | -
Cc1cccc(C)c1Cn1c(C)c(C(=O)NCc2ccc([N+](=O)[O-])cc2)sc1=O | - | 23µM | ? | - | ? | .
CC(=O)N1CC(C)Sc2ccc(S(=O)(=O)NCCc3ccccc3)cc21 (configuration not stated) | - | 10µM | 13µM | - | - | -
Cc1ccc(CNC(=O)c2ccc(S(=O)(=O)N3CCCCCC3)cc2)cc1 | - | 4.1µM | 21µM | - | ? | .
CC[C@H]1c2[nH]c3ccccc3c2C[C@@H]2C(=O)N(c3ccc(F)cc3)C(=O)N21 | - | ? | 16.4µM | - | - | .
CCCCc1ccc(NC(=O)CN2C(=O)C3CCCCC3C2=O)cc1 (configuration not stated) | -76 | ? | ? | - | - | -
Cc1ccc(C)c(OCCCNCc2ccccc2)c1 | - | ? | ? | - | - | .
Cc1ccccc1-c1cc(C(=O)NCc2ccc3c(c2)OCO3)nn1CC1CC(c2cccc([N+](=O)[O-])c2)=NO1 (configuration not stated) | - | ? | - | - | - | -
CC(C)c1ccc(NC(=S)Nc2ccc3cn[nH]c3c2)cc1 | - | - | - | - | - | -
CC[n+]1c(/C=C2\C=C(C)CC(C)(C)C2)sc2ccccc21 | -60 | 2.3µM | 0.65µM | - | 10µM | -
O=C(O)CCN1C(=O)/C(=C/c2cn(-c3ccccc3)nc2-c2cccs2)SC1=S | - | ? | 4.61µM | - | - | -
COc1cc(CNc2nc3ccccc3n2Cc2ccccc2)ccc1O | - | ? | - | - | - | .
